B1: chr9:95013113:95013114:-_ENSG00000196305_ENST00000443024|hu_hu|hu_hu_hu_mus_False|68_98 (ssRNA)
RNA: GGGAGUUCUACAGUCCGACGAUCCUCAGUCAGAAAGGGUGUGUAGGGGGCCAUCAGUCUGCACAGAGAAAGCAGAACACUGAACAGUGUCUCCAGAGCCAUGACACAGUCUUCCACCCCACUCUCACCCUUUAACCUCCUCCUCAACAGAGGAUUGAGCAUCA
B2: 176631152_176631272_1200_CDS_ENSG00000165671_ENST00000439151|human|control|control (ssRNA)
RNA: GGGAGUUCUACAGUCCGACGAUCUUUCUGUUUCCCUCUUCUCCUAAGGACAGGUAGCUCUUCGAAUUGAUGUCUGCCUUCAAACAUGACGAUUGCUUUUCCAGCCACCCAGGCUCUCUCAGAAGGAUCUCCAAAAGCCUCCACCAACAGAGGAUUGAGCAUCA
B3: chr2:42509997:42509998:+_ENSG00000143924_ENST00000318522|hu_mus|hu_hu_hu_mus_True|38_108 (ssRNA)
RNA: GGGAGUUCUACAGUCCGACGAUCUCGCUGAGUUCUCUCCUCAUAAUUAAACAGGACUACCACUGAGGCGAUAAAAUAAACUAUCUCCCCUGUGGGAAGAAGGUAAACAUUCGCUCUACAGUCCUUUCCUCGAUAACCGUAUACCAACAGAGGAUUGAGCAUCA
B4: chr5:72798899:72798900:+_ENSG00000145741_ENST00000335895|hu_mus|motif|central (ssRNA)
RNA: GGGAGUUCUACAGUCCGACGAUCGGGUGCUUUUCCAUCCACAGAUUGUUUGGGCAGAGCUUCAGCCAGUCUCCUUAAACGGGUCAGGCUGUCUGCACCAAGCUGGUUGAGGAUGCUGGGAAGCAUUUCUGUCAGCUGCUUUGUCAACAGAGGAUUGAGCAUCA
B5: 160239608_160243617_1107_3pUTR_ENSG00000186432_ENST00000334256|human|control|control (ssRNA)
RNA: GGGAGUUCUACAGUCCGACGAUCAGGAACUAUUCCAGAGUCUAUUACCAUCUGUAUUUGUUCAUUGCCAGCAUCAGUAAGGUAAGAGAGGGCCCAGACUGUGUCUACCAGUAUAUUUACAUCUGUGUGAUGAAUUAAAACACACAACAGAGGAUUGAGCAUCA
B6: chrX:71099370:71099371:-_ENSMUSG00000031391_ENSMUST00000102871|mus_hu|FALSE|FALSE (ssRNA)
RNA: GGGAGUUCUACAGUCCGACGAUCUUUAUUUUUCCUGGGAUGGGUUCAUCAAAGCUAAUUGCUAUCAAUCCUAGAAACCACCUAGGGACUCAGACAUCUGCCUACACACUAGUGGCGUAAAGGGAAGGACAGGGGUACAAACUUCAACAGAGGAUUGAGCAUCA
B7: chr8:29927545:29927546:-_ENSG00000133872_ENST00000521265|hu_mus|FALSE|FALSE (ssRNA)
RNA: GGGAGUUCUACAGUCCGACGAUCAGAGGACUCGUAGCCUUCACAGCUCACCACAGUUUUGCCAAAUUUGUAUGCAAUAUCCAAGUCGGUCUUACAUUCCCACUGUACAUCGUAGCCAUCCCAGCCUUUGUUCUGGCACUGUAUCAACAGAGGAUUGAGCAUCA
B8: chr3:151883435:151883436:+_ENSMUSG00000028034_ENSMUST00000166984|mus_mus|motif|central (ssRNA)
RNA: GGGAGUUCUACAGUCCGACGAUCCAUUUCUCCAUUUCUUCCUAUUACAAUGCCAACAGCAAAUCUUGGAAUUGGGACAUCGGUCCCUUCAUUGCCUCCUAUUCUUGAGCCAUACUCAUUCCGCACUUCUCUGAAACCACCUUGCAACAGAGGAUUGAGCAUCA
B9: chr14:63839279:63839280:-_ENSG00000154001_ENST00000337537|hu_hu|motif|central (ssRNA)
RNA: GGGAGUUCUACAGUCCGACGAUCUUAAAAGGAAAAAAGGAAAACAAGGAAAAAAAACCACCCCAAACCCCAAAAAACUCGGAACACUUAAAAAUGCCAAUAACAUCCAUACAUCCCUUUCCCAUCCCACCCUCAUCCCCACAACAACAGAGGAUUGAGCAUCA
B10: chr7:135832672:135832673:+_ENSMUSG00000042105_ENSMUST00000118605|mus_mus|FALSE|FALSE (ssRNA)
RNA: GGGAGUUCUACAGUCCGACGAUCCACGCCAAAAAUUCCAUCACGACACAAUUUUUACACACACACCAAAAAACAAAAAAAACAAAAAAAAAAAAAAAAAACCCAAAAAACAAAAAACCCUACAGUGUCACUUCCAUCCUGCCUCAACAGAGGAUUGAGCAUCA
B11: chr1:66486067:66486068:+_ENSMUSG00000015222_ENSMUST00000077355|mus_hu|FALSE|FALSE (ssRNA)
RNA: GGGAGUUCUACAGUCCGACGAUCUUAUCCAGGUCCCAAAUGUUAAUAACUUAAUUGAAUCUUUCUUCCCAUUUAUACAAAAUAACACUUUAAAAAAACUUAUUUCUUACAUGCUCUUCCCUUCCUGCAAUCAGACUCCUUGGUCAACAGAGGAUUGAGCAUCA
B12: chr15:98568902:98568903:-_ENSMUSG00000051853_ENSMUST00000053183|mus_hu|FALSE|FALSE (ssRNA)
RNA: GGGAGUUCUACAGUCCGACGAUCGGCCAGGGAAAUGAAUACAUUUUUAAAUGAAAUAGAACCUCCAACACCCCCCCCACAACCACCACACACAAACACACCCACACCCAUAUACACACACACUCACACACACACACAGGCCUACAACAGAGGAUUGAGCAUCA
B13: chr1:225611761:225611762:-_ENSG00000143815_ENST00000272163|hu_mus|hu_hu_hu_mus_True|38_98 (ssRNA)
RNA: GGGAGUUCUACAGUCCGACGAUCCCAGGCCAUCGGCCUCUUACCACUUCACCCUCAACAAACUUCCUACUUGGCAUUUUCUAAAAUUAGUCUGGCCCAGGUUCCGGGGGAACUCCAGCCACUCCAGGACAGUCACCAGCAGCCCAACAGAGGAUUGAGCAUCA
B14: chr7:26237324:26237325:-_ENSG00000122566_ENST00000356674|hu_mus|FALSE|FALSE (ssRNA)
RNA: GGGAGUUCUACAGUCCGACGAUCCUCAUAGUAGUUUCUCAAACUUUCUUCUGUGGUUUCAAAGCUUAAGCCACCAAUAAAGAGCUUUCGGAACUGUUCCUUUUCUCUCUUUUUCCUCUCCAAAGGAACAGUUUCUAAAGUUUUCAACAGAGGAUUGAGCAUCA
B15: chr14:63839279:63839280:-_ENSG00000154001_ENST00000337537|hu_hu|FALSE|FALSE (ssRNA)
RNA: B9 RNA with G80U, G81A
B16: chr1:225611761:225611762:-_ENSG00000143815_ENST00000272163|hu_mus|hu_hu_hu_mus_True|38_48 (ssRNA)
RNA: B13 RNA with U41G, G89A, U90C, G94C, C95G
B17: chr5:131913501:131913502:-_ENSMUSG00000029673_ENSMUST00000160071|mus_mus|FALSE|FALSE (ssRNA)
RNA: GGGAGUUCUACAGUCCGACGAUCGUUCCAGUGCACAGAAUCCUUGGGAUUUUUUUUUUCUUUUUAGUUGUUGUCUUAAAAAAAAAAAAAUUAAAACGAAAGAAAGAAAACAAAACACCGCACACAUCUGGUGUCCACAAAAUCCAACAGAGGAUUGAGCAUCA
B18: 141912308_141912428_1497_3pUTR_ENSMUSG00000028273_ENSMUST00000029941|mouse|control|control (ssRNA)
RNA: GGGAGUUCUACAGUCCGACGAUCUUGGCACCGGCCACAUUCAGGAGCAAAGAACUUCUCAUAGCAUAGCUCACAGUACAGUGCUCCCUUCUCCUCUACAAAGCCUAUGUAGGCCAUUGUGUUUUUGCAAUGAGCACAGUUAAACAACAGAGGAUUGAGCAUCA
B19: chr11:51934471:51934472:+_ENSMUSG00000020349_ENSMUST00000020608|perfect_dup|motif|central (ssRNA)
RNA: GGGAGUUCUACAGUCCGACGAUCGAUUGCAGCUUGGUUACCACAACGAUAACAAUAGUUUGGAGCACUGAAAAUCGUUACGGCAUUCCGGUCAUGGCACCAGUUAUAUCCCUCCAUCACUAGCUGGUGAGCUCUAGACACCAACAACAGAGGAUUGAGCAUCA
B20: chr12:16048344:16048345:+_ENSG00000023734_ENST00000419869|hu_hu|hu_hu_hu_mus_True|38_68 (ssRNA)
RNA: GGGAGUUCUACAGUCCGACGAUCAGAUCGUCCAUAAGUAAUAACCAAAAUCUCUCCUUCAGGAAUAUAUUCCAUACUGCUAACAGACAUAUUAAAAUUUAGAGAUUUCACUUCUGUCAUUGUGGCAUGAUCCCAGAGCCGAACCAACAGAGGAUUGAGCAUCA
B21: chr1:115282395:115282396:-_ENSG00000009307_ENST00000339438|hu_hu|FALSE|FALSE (ssRNA)
RNA: GGGAGUUCUACAGUCCGACGAUCAUUAUACUGUGAACAGUGGAAGAAAAGUCUAGCUUGACGUUCUGAACACUGAAUAAAUCCGUAAGAGGUUAACAGUUUUUCAAUAACCCCAGUUUCACGCAGUGCUGCUGAAGUACCAUUCAACAGAGGAUUGAGCAUCA
B22: 35805507_35818940_561_CDS_ENSG00000108100_ENST00000265375|human|control|control (ssRNA)
RNA: GGGAGUUCUACAGUCCGACGAUCUUCAUCAAAAAUAUCUAAGAGCAUCCUUCCAUCUGGGUCCCUGUUUUUGAUGUGAUAAUAUAUUGCAAGAGCGACACAUUUAAUUGUAUACUUGAGGUUUGGUUGACUGACUGUGCUAUCCAACAGAGGAUUGAGCAUCA

Consider 22 molecules from paper PMC12136788.

Numbering of substitutions follows the chain as printed. Whole data set: some 24,000 sequences, median “enrichment r” near 0.99, cut for the highest 2% near 3.7. Many of the other results were omitted from the sample, so the highest values are more common in it than they were.

This test concerns the target T1, UNK ZnF1-3 (human, UniProt Q9C0B0 31-174).
T1 sequence: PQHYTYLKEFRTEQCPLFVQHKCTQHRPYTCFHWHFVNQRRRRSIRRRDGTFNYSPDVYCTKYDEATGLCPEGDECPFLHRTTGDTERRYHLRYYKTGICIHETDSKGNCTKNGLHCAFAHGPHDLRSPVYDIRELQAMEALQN
Briefly: nsRBNS (natural sequence RNA bind-n-seq); RBNS binding buffer (assumed for nsRBNS): 25 mM Tris pH 7.5, 150 mM KCl, 3 mM MgCl2, 0.01% Triton X-100, 500 ug/ml BSA, 20 U/ml SUPERase-In, 4 C; UNK is unkempt and MSI1 is Musashi-1; names of the RNAs are library labels; protein concentration not given here; high values mean tight binding.
For B1, the binding signal is 0.959 enrichment R.
On to B2, for which the binding signal amounted to 0.923 enrichment R.
On to B3, for which the binding signal was 1.03 enrichment R.
B4 registered a binding signal of 0.508 enrichment R.
On to B5, for which the binding signal stood at 1.37 enrichment R.
Regarding B6, the binding signal was 0.995 enrichment R.
Then B7, with 0.8 enrichment R.
As for B8, the figure is 0.909 enrichment R; as for B9, 3.96 enrichment R.
B10 showed a binding signal of 11.5 enrichment R.
Molecule B11 came in with a binding signal of 1.42 enrichment R.
As for B12, the figure is 3.59 enrichment R; as for B13, 1.5 enrichment R; as for B14, 0.272 enrichment R.
As for B15, the binding signal amounted to 4.18 enrichment R.
In the case of B16, the binding signal is 1.33 enrichment R.
As to B17, the binding signal amounted to 1.15 enrichment R.
As for B18, the figure is 0.923 enrichment R; as for B19, 1.16 enrichment R; as for B20, 1.04 enrichment R.
B21 displayed a binding signal of 0.906 enrichment R.
For B22, the binding signal worked out at 2 enrichment R.
